# Data taken from PubChem BioAssay.
# Inconclusive results are not listed. Calls of active or inactive are those of the source. Unless noted, cut-off not given; nearly all actives show AC50 up to about 26 µM.
# What was measured:
# [1] = viability loss in pontine glioma line – cell-based, SU-DIPG-XVII, MIPE5.0, CellTiter-Glo, qHTS, dose response (AID 1347060); conditions: CellTiter-Glo ATP luminescence;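 on AC50: cells exposed to compound for 48 hours before viability readout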
# [2] = growth inhibition of DIPG cells – cell-based, MIPE5.0 library, qHTS (AID 1347068; cut-off not given, nearly all actives have IC50 up to about 30 µM;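 on IC50: cells exposed to compound for 48 hours before viability readout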); conditions: SU-DIPG-XXV viability
# [3] = JHH-DIPG-1 glioma cell viability, MIPE5.0 library, CellTiter-Glo luminescence, qHTS (AID 1347067); conditions: JHH-DIPG-1 glioma viability, CellTiter-Glo ATP luminescence;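 further: cells exposed to compound for 48 hours before readout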
# [4] = P. berghei load reduction in hepatocytes – cell-based, HepG2, luciferase luminescence, HepG2 viability, primary screen (AID 624349; in the data active means parasite load remaining mostly below about 12%, no sharp cut-off; inactive means mostly above about 10%;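 further: 100% = mean of DMSO negative control wells on the same plate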); conditions: P. berghei liver stage in HepG2, luciferase luminescence, concentration not given here; parasite load remaining: stronger effect = lower value; viability: measured here: HepG2 viability without parasites
# [5] = viability loss with induced miR-34 in A549 – imaging, A549 dox-inducible miR-34, nuclei and caspase counts, primary screen (AID 1347080;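 active means compounds whose cell count with miR-34 switched on is under 0.7 times the count with it off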); conditions: A549 miR-34 inducible, Hoechst nuclei count, 48 h
# [6] = compounds altering HSF1 focus formation in cells – imaging, Selleck Cancer Library (AID 1347162; in the data active means plate-normalised HSF1 focus index below about 0.46); conditions: human cells, HSF1 nuclear foci imaging, at 10 µM; SSMD: measured here: HSF1 foci SSMD mean; cell count: measured here: cell number; plate-normalised HSF1 focus index: stronger effect = lower value
# [7] = MELAS cybrid and Rieske KO viability enhancers – cell-based, MELAS cybrids, Rieske KO mouse fibroblasts, CellTiter-Glo, primary screen (AID 1508586;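 active means mean z-score across replicates of 1.96 or higher in either the MELAS or the Rieske mutant cell line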;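 further: z relative to plate mean and SD of compound and empty wells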); conditions: low glucose
# [8] = drug combination growth inhibition, ovarian cancer – cell-based, oncology-focused library, rucaparib conditional, profiling panel (AID 1508598;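 active means normalized viability below 100% at a tested concentration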); conditions: patient-derived ovarian cancer cells, CellTiter-Glo viability, 144 h, stronger effect = lower value
# [9] = stronger effect = lower value, cell number ratio, induced over uninduced
# [10] = measured here: relative caspase fold change +Dox/-Dox
# [11] = measured here: total cells with miR-34 induction, stronger effect = lower value
# [12] = measured here: total cells without miR-34 induction
# [13] = MELAS cybrid survival, CellTiter-Glo 48 h, stronger effect = higher value
# [14] = Rieske KO mouse fibroblast survival, CellTiter-Glo 72 h
smiles,measurement,setting,value
CC[C@@]1(O)C(=O)OCc2c1cc1n(c2=O)Cc2c-1nc1ccccc1c2CCNC(C)C,AC50,[1],0.00742 µM (active)
same,outcome,[2],inactive
NS(=O)(=O)c1ccc(Cc2c(-c3cccc(-c4ccccc4)c3)nn(-c3nc(C(=O)O)cs3)c2CC2CC2)cc1,AC50,[1],23.5 µM (active)
same,AC50,[3],20.9 µM (active)
same,outcome,[2],inactive
Cc1nc2cccc(N)c2c(=O)n1C1CCC(=O)NC1=O (stereo not given),outcome,[1],inactive
same,outcome,[3],inactive
same,outcome,[2],inactive
Cc1noc2c1-c1ccccc1C(c1ccc(Cl)cc1)=N[C@H]2CC(N)=O,outcome,[1],inactive
same,outcome,[2],inactive
C[C@H]1C[C@@H](n2c(Nc3ccc(OC(F)(F)F)cc3)nc3cc(CCC(=O)O)ccc32)CC(C)(C)C1,AC50,[1],23.5 µM (active)
same,outcome,[2],inactive
O=C(NO)C1(CS(=O)(=O)c2ccc(Oc3ccc(Cl)cc3)cc2)CCOCC1,outcome,[1],inactive
same,AC50,[3],3.72 µM (active)
same,outcome,[2],inactive
CC(C)n1cnc2c(NCCCCCCNC(=O)OC(C)(C)C)nc(NCCO)nc21,parasite load remaining,[4],47.6% (inactive)
same,viability,[4],102%
same,AC50,[1],23.5 µM (active)
same,AC50,[3],18.6 µM (active)
CC(C)(c1ccc(OCC(O)CO)cc1)c1ccc(OCC(O)CCl)cc1 (stereo not given),outcome,[1],inactive
same,outcome,[3],inactive
same,outcome,[2],inactive
Cc1cccc(-c2nn3c(c2-c2ccnc4ccc(C(N)=O)cc24)CCC3)n1,outcome,[1],inactive
same,outcome,[3],inactive
same,fold change,[5]; [9],0.932 (inactive)
same,fold change,[5]; [10],0.899
same,cell count,[5]; [11],8480
same,cell count,[5]; [12],9100
same,SSMD,[6],1.55
same,cell count,[6],6630
same,plate-normalised HSF1 focus index,[6],1.08 (inactive)
same,z-score,[7]; [13],-0.309 (inactive)
same,z-score,[7]; [14],1.2
same,viability,"[8]; at 0.000305 µM, OCI-C5x cells, with rucaparib 10 µM, 100% = cells with rucaparib alone",110% (inactive)
same,viability,"[8]; at 0.000305 µM, OCI-C5x cells, without rucaparib",130% (inactive)
same,viability,"[8]; at 0.000305 µM, OCI-P5x cells, with rucaparib 20 µM, 100% = cells with rucaparib alone",102% (inactive)
same,viability,"[8]; at 0.000305 µM, OCI-P5x cells, without rucaparib",110% (inactive)
same,viability,"[8]; at 0.00122 µM, OCI-C5x cells, with rucaparib 10 µM, 100% = cells with rucaparib alone",110% (inactive)
same,viability,"[8]; at 0.00122 µM, OCI-C5x cells, without rucaparib",133% (inactive)
same,viability,"[8]; at 0.00122 µM, OCI-P5x cells, with rucaparib 20 µM, 100% = cells with rucaparib alone",102% (inactive)
same,viability,"[8]; at 0.00122 µM, OCI-P5x cells, without rucaparib",108% (inactive)
same,viability,"[8]; at 0.00488 µM, OCI-C5x cells, with rucaparib 10 µM, 100% = cells with rucaparib alone",110% (inactive)
same,viability,"[8]; at 0.00488 µM, OCI-C5x cells, without rucaparib",128% (inactive)
same,viability,"[8]; at 0.00488 µM, OCI-P5x cells, with rucaparib 20 µM, 100% = cells with rucaparib alone",99.7% (active)
same,viability,"[8]; at 0.00488 µM, OCI-P5x cells, without rucaparib",112% (inactive)
same,viability,"[8]; at 0.0195 µM, OCI-C5x cells, with rucaparib 10 µM, 100% = cells with rucaparib alone",113% (inactive)
same,viability,"[8]; at 0.0195 µM, OCI-C5x cells, without rucaparib",136% (inactive)
same,viability,"[8]; at 0.0195 µM, OCI-P5x cells, with rucaparib 20 µM, 100% = cells with rucaparib alone",105% (inactive)
same,viability,"[8]; at 0.0195 µM, OCI-P5x cells, without rucaparib",110% (inactive)
same,viability,"[8]; at 0.0781 µM, OCI-C5x cells, with rucaparib 10 µM, 100% = cells with rucaparib alone",109% (inactive)
same,viability,"[8]; at 0.0781 µM, OCI-C5x cells, without rucaparib",127% (inactive)
same,viability,"[8]; at 0.0781 µM, OCI-P5x cells, with rucaparib 20 µM, 100% = cells with rucaparib alone",110% (inactive)
same,viability,"[8]; at 0.0781 µM, OCI-P5x cells, without rucaparib",116% (inactive)
same,viability,"[8]; at 0.313 µM, OCI-C5x cells, with rucaparib 10 µM, 100% = cells with rucaparib alone",114% (inactive)
same,viability,"[8]; at 0.313 µM, OCI-C5x cells, without rucaparib",137% (inactive)
same,viability,"[8]; at 0.313 µM, OCI-P5x cells, with rucaparib 20 µM, 100% = cells with rucaparib alone",113% (inactive)
same,viability,"[8]; at 0.313 µM, OCI-P5x cells, without rucaparib",114% (inactive)
same,viability,"[8]; at 1.25 µM, OCI-C5x cells, with rucaparib 10 µM, 100% = cells with rucaparib alone",111% (inactive)
same,viability,"[8]; at 1.25 µM, OCI-C5x cells, without rucaparib",135% (inactive)
same,viability,"[8]; at 1.25 µM, OCI-P5x cells, with rucaparib 20 µM, 100% = cells with rucaparib alone",112% (inactive)
same,viability,"[8]; at 1.25 µM, OCI-P5x cells, without rucaparib",118% (inactive)
same,viability,"[8]; at 5 µM, OCI-C5x cells, with rucaparib 10 µM, 100% = cells with rucaparib alone",131% (inactive)
same,viability,"[8]; at 5 µM, OCI-C5x cells, without rucaparib",157% (inactive)
same,viability,"[8]; at 5 µM, OCI-P5x cells, with rucaparib 20 µM, 100% = cells with rucaparib alone",127% (inactive)
same,viability,"[8]; at 5 µM, OCI-P5x cells, without rucaparib",125% (inactive)
N#Cc1cccnc1N1CCN(C(=O)c2cccc(Cc3n[nH]c(=O)c4ccccc34)c2)CC1,AC50,[1],0.059 µM (active)
same,outcome,[2],inactive
O=C(CCNC(=O)c1ccc(OC(F)(F)F)cc1)N[C@@H]1CCCc2ccccc21,AC50,[1],20.9 µM (active)
same,AC50,[3],8.33 µM (active)
same,outcome,[2],inactive
CNc1ncc2cc(-c3cc(NC(=O)NCCC(C)(C)C)c(F)cc3C)c(C)nc2n1,outcome,[1],inactive
same,outcome,[2],inactive
CC(C)(O)CNc1ncc(-c2ccnc(Nc3ccncc3)n2)c(CC2CC2)n1,AC50,[1],16.6 µM (active)
same,AC50,[3],16.6 µM (active)
same,IC50,[2],23.5 µM (active)
C[C@@H]1CC(=O)Nc2cccc(-c3ccc4c(c3)c(-c3cnn(C)c3)nn4C)c2N1,outcome,[1],inactive
same,outcome,[2],inactive
COC(=O)C1=C(C)NC(c2ncc(F)cc2F)=N[C@@H]1c1ccc(F)cc1Cl,outcome,[1],inactive
same,outcome,[2],inactive
N#Cc1cc2cc(CN3CCC(Nc4ncnc5sc(CC(F)(F)F)cc45)CC3)c(O)cc2n1Cc1cn[nH]c1,AC50,[1],29.5 µM (active)
same,IC50,[2],20.9 µM (active)
CN1C[C@@H]2c3ccccc3Oc3ccc(Cl)cc3[C@H]2C1,outcome,[1],inactive
same,outcome,[3],inactive
same,outcome,[2],inactive
same,fold change,[5]; [9],0.885 (inactive)
same,fold change,[5]; [10],1.23
same,cell count,[5]; [11],6350
same,cell count,[5]; [12],7170
same,z-score,[7]; [13],-0.348 (inactive)
same,z-score,[7]; [14],0.514
CN(C)CCN1C(=O)c2cccc3cc(NC(N)=O)cc(c23)C1=O,AC50,[1],18.6 µM (active)
same,outcome,[2],inactive
Cn1ncnc1[C@H]1c2n[nH]c(=O)c3cc(F)cc(c23)N[C@@H]1c1ccc(F)cc1,AC50,[1],0.742 µM (active)
same,outcome,[3],inactive
same,outcome,[2],inactive
CC(C)NCCCn1c(Sc2cc(Cl)cc(Cl)c2)nc2c(N)ncnc21,outcome,[1],inactive
same,outcome,[3],inactive
same,outcome,[2],inactive
CC(=O)N1CCN(CCOc2ccc(C3CCN(C4=Nn5c(nnc5C(F)(F)F)CC4)CC3)cc2)CC1,outcome,[1],inactive
same,fold change,[5]; [9],0.859 (inactive)
same,fold change,[5]; [10],0.882
same,cell count,[5]; [11],5930
same,cell count,[5]; [12],6900
same,z-score,[7]; [13],-0.00811 (inactive)
same,z-score,[7]; [14],-0.339
